Reference: PubChem BioAssay (NCI)
Several values for one entry are separate records, joined by “and”; a condition that tells them apart may be missing. Identical values can stand only once. About 83,000 compounds went through this panel and 20% of them were active in at least one assay; those are over-represented in the sample as a whole.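 Testing used 96-well plates and a 48-hour single-concentration exposure. Example: -40 means 40% of the starting cells died.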 More than one record can exist for a structure, and the calls need not agree. Activity calls are given as the source filed them.

system: HCC-2998 colon; assay: NCI-60 one-dose screen, 48 h (100 = growth as untreated, 0 = no growth, -100 = all killed); conditions: 1 µM
Procedure: Growth inhibition of the HCC-2998 human tumor cell line is measured as a screen for anti-cancer activity. Cells are grown in 96 well plates and exposed to the test compound for 48 hours. Compounds are tested at a single concentration, which is 10^-5 M for most compounds. The reported endpoint is percent growth (GI% or GIPRCNT), where numbers from 0 - 100% represent growth inhibition, and numbers from -100% - 0 represent cell death. For example, a value of 40 represents 60% growth inhibition. A value of 0 means no net growth occurred over the course of the experiment. A value of -40 indicates 40% of cells at the beginning of the experiment died by the end of the experiment. A value of -100 means all cells are dead at the end of the experiment.
NCI-60 Human Tumor Cell Lines Screen was performed using the standard one-dose NCI protocol, which is described in more detail at https://dtp.cancer.gov/discovery_development/nci-60/default.htm.
Compounds with GIPRCNT values below 10 were considered active. Activity score was based on GIPRCNT using the following formula: […]
Score is 0 for GIPRCNT values of 100 or above, 50 for GIPRCNT values of 0, and 100 for GIPRCNT values of -100.

Row | Structure (SMILES) | growth
1 | CNC(=O)c1cc(Oc2ccc(CC(=O)Nc3cc(C(C)(C)C)nn3C)cc2)ccn1 | 107% (inactive)

same assay, conditions: 10 µM

Row | Structure (SMILES) | growth
2 | CC(C)(C)c1cc(NC(=O)Cc2ccc(-c3cnc4cc(-c5cnn(CCN6CCOCC6)c5)ccc4n3)cc2)no1 | 40.3% (inactive)
3 | CNC(=O)c1cc(Oc2ccc(CC(=O)Nc3cc(C(C)(C)C)nn3C)cc2)ccn1 | 75.3% (inactive)
4 | COc1ccc(Cl)cc1C(=O)NCCc1ccc(S(=O)(=O)NC(=O)NC2CCCCC2)cc1 | 126% (inactive) and 118% (inactive)
5 | CC1(C)OB(c2ccc(Cn3cc(F)c(=O)[nH]c3=O)cc2)OC1(C)C | 104% (inactive)
6 | Cc1[nH]c(-c2nc3ccccc3[nH]2)c(C)c1C(=O)NC(C)C1CCCCC1 (stereo unspecified) | 97.9% (inactive)

same assay, conditions: 10 µM unless noted

Row | Structure (SMILES) | growth
7 | COc1cc(C(=O)N/N=C/c2ccc(N(C)C)cc2)cc(OC)c1OC | 12% (inactive)
8 | Cc1ccc(S(=O)(=O)Nc2nc3ccccc3nc2Nc2ccc3nsnc3c2)cc1 | 42.1% (inactive)
9 | O=S(=O)(Nc1ccccc1)C1CCCCC1 | 116% (inactive) and 106% (inactive)
10 | CCN(CC)CCOc1ccc2c(c1)C(=O)c1cc(OCCN(CC)CC)ccc1-2 | 77.9% (inactive) and 56.5% (inactive)
11 | CCN(CC)CCNc1cc(-c2cccc(OC(F)(F)F)c2)nc2ccc(N3CCCC3)cc12 | 23.8% (inactive) and -45.2% (active) and -4.48% (active)
12 | Cc1n[nH]c(=O)n(/N=C\c2c[nH]c3ccccc23)c1=O | 108% (inactive)
13 | CN(C)c1ccc(C(Cc2ccc3ccccc3n2)Cc2ccc3ccccc3n2)cc1 | 35% (inactive) and 91.1% (inactive)
14 | O=C1C2=C(C(=O)c3ccccc31)C(O)(S(=O)(=O)O)C(O)(S(=O)(=O)O)C1N=CC=CC21 (stereo unspecified) | 44.6% (inactive) and 28.3% (inactive)
15 | O=C(O)c1cc(C(=O)O)cc([N+](=O)[O-])c1 | 110% (inactive)
16 | Cc1ccc(-c2noc(CC(=O)c3ccc([N+](=O)[O-])cc3)n2)cc1 | 103% (inactive)
17 | O=C(N/N=C/c1cccc2ccccc12)C1CC1 | 104% (inactive) and 101% (inactive)
18 | COc1ccccc1/C=N\N=C(N/N=C/c1ccccc1OC)N/N=C/c1ccccc1OC | 33.7% (inactive) and 26.8% (inactive)
19 | OC1CCC(Oc2cccc3cnc(Nc4ccc5nc[nH]c5c4)nc23)CC1 (stereo unspecified) | 8.35% (active) and 61.4% (inactive)
20 | CCOc1ccc2cc(-c3nn(CC4CCN(C)CC4)c4ncnc(N)c34)ccc2c1 | 102% (inactive) and 54.5% (inactive)
21 | CCN(CC)CCC(CNc1c2ccc([N+](=O)[O-])cc2nc2cc(OC)c(OC)cc12)c1ccccc1 (stereo unspecified) | -98.9% (active)
22 | CN1CCN(c2ccc3nc(-c4c(N)c5c(F)cccc5[nH]c4=O)[nH]c3c2)CC1 | 38.2% (inactive) and 44.8% (inactive)
23 | CC(C)(C)c1ccc(O)c(CNC2CCCCC2)c1 | 52.7% (inactive) and 104% (inactive)
24 | CNc1cc(-c2cccc(OC(F)(F)F)c2)nc2ccc(N3CCCC3)cc12 | 25.9% (inactive) and -53.7% (active) and -32.7% (active)
25 | CC(=O)C(/C=N/C(N)=O)=C(/C)O | 106% (inactive)
26 | O=C(O)C1C2C=CC(C2)C1C(=O)O (stereo unspecified) | 117% (inactive) and 46.1% (inactive) and 107% (inactive)
27 | O=C(c1ccc(Cl)cc1)C(NCCO)c1ccc(Cl)cc1 (stereo unspecified) | 101% (inactive)
28 | CC1=CCC2CC1C2(C)C (stereo unspecified) | 42.3% (inactive)
29 | Cn1cc(-c2cc3c(Nc4ccc(CC(=O)Nc5cc(C(C)(C)C)on5)cc4)ncnc3[nH]2)cn1 | -10.8% (active) and -2.61% (active)
30 | CCN(CC)CCCC(C)N(Cc1ccccc1)CC(O)c1ccc(Cl)cc1 (stereo unspecified) | 101% (inactive)
31 | CCOc1ccc(Nc2c3ccccc3nc3ccccc23)cc1 | 39.8% (inactive)
32 | Cc1nnc(NC/C=C/c2ccccc2)s1 | 127% (inactive) and 102% (inactive)
33 | CCN(CC)CCCC(C)Nc1cnc(C(=O)Nc2cc(F)cc3cccnc23)cn1 (stereo unspecified) | 66.7% (inactive) and 14.1% (inactive)
34 | Oc1ccccc1/C=N\NC(=S)N/N=C/c1ccccc1O | 33.8% (inactive) and 49.7% (inactive)
35 | COC(=O)/C=C/c1cc(O)c2c(c1)C(C(=O)OC)C(c1ccc(O)c(O)c1)O2 (stereo unspecified) | 27.8% (inactive) and 29.9% (inactive)
36 | O=[N+]([O-])c1ccccc1/C=N\Nc1ccccc1 | 88.6% (inactive) and 91.5% (inactive)

same assay, conditions: 30 µM

Row | Structure (SMILES) | growth
37 | CC(C)(C)c1cc(NC(=O)Cc2ccc(-c3cnc4cc(-c5cnn(CCN6CCOCC6)c5)ccc4n3)cc2)no1 | 39.4% (inactive)
38 | CNC(=O)c1cc(Oc2ccc(CC(=O)Nc3cc(C(C)(C)C)nn3C)cc2)ccn1 | 101% (inactive)

same assay, conditions: 50 µM

Row | Structure (SMILES) | growth
39 | CC1(C)OB(c2ccc(Cn3cc(F)c(=O)[nH]c3=O)cc2)OC1(C)C | 74.4% (inactive)

same assay, conditions: 100 µM

Row | Structure (SMILES) | growth
40 | COc1ccc(Cl)cc1C(=O)NCCc1ccc(S(=O)(=O)NC(=O)NC2CCCCC2)cc1 | 87.4% (inactive)
41 | Cc1[nH]c(-c2nc3ccccc3[nH]2)c(C)c1C(=O)NC(C)C1CCCCC1 (stereo unspecified) | -82.6% (active)
